This is an account of results in PubChem BioAssay (NCATS).

Where “and” joins values, the source holds several entries; their conditions need not be identical. Equal values may be shown once. Inconclusive results are not listed. Calls of active or inactive are those of the source. The call rests on the fitted dose curve; in most records, active means well fitted inhibition curve with a large enough effect; inconclusive means small, poorly fitted or top-dose-only effect; inactive means flat fitted curve, though single readings scatter.
On the % scale 0 is the no-effect control and ±100 the full control effect; potency means the concentration at half of the fitted maximal effect.

For the assay, the system named is CRL-7250. As to the kind of experiment: Cytotoxic Profiling of Annotated Libraries Using Quantitative High-Throughput Screening (AID 1296008). Further: nearly all actives have a fitted effect of over 60% in size. Conditions: Five cell lines viability, CellTiter-Glo ATP luminescence, 48-72 h; max response: stronger effect = lower value. In a few lines: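 Cytotoxicity was measured as CellTiter-Glo ATP luminescence, read after 10 min at room temperature. Compound treatment of the cells lasted 48 or 72 hr at 37 degrees Celsius in a qHTS format.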
`CN[C@@H](C)C(=O)N[C@H]1CCCC[C@H]2CC[C@@H](C(=O)N[C@@H](c3ccccc3)c3cn(CCCCc4ccc(CCCCn5cc([C@@H](NC(=O)[C@@H]6CC[C@@H]7CCCC[C@H](NC(=O)[C@H](C)NC)C(=O)N76)c6ccccc6)nn5)cc4)nn3)N2C1=O`: the max response is -4.97% (inactive).

Regarding `Cc1cc([C@@H](C)Nc2ccccc2C(=O)O)c2nc(N3CCOCC3)cc(=O)n2c1`, the Potency was 3.82 µM (active).

Consider `O=C(NOC[C@H](O)CO)c1ccc(F)c(F)c1Nc1ccc(I)cc1F`, for which the Potency was 3.32 µM (active) and 3.66 µM (active).

Regarding `Cc1csc(NC(=O)c2sc3nc4c(c(C(F)(F)F)c3c2N)CCC4)n1`, the max response was -0.546% (inactive) and -0.36% (inactive).

For `Cc1cc(C=c2sc3nc4ccccc4n3c2=O)c(C)n1-c1ccccc1`, the max response is -1.5% (inactive).

On to `COc1c(Cl)cc2c([nH]c3cnccc32)c1NC(=O)c1cccnc1C`, for which the molecule was called inactive.

For `COCC(=O)NCC=Cc1ccc2ncnc(Nc3ccc(Oc4ccc(C)nc4)c(C)c3)c2c1`, the Potency was 23.5 µM (active).

As for `COc1ccc(-c2ccc3c(N4CCOCC4)nc(N4C[C@@H](C)O[C@@H](C)C4)nc3n2)cc1CO`, the Potency was 0.296 µM (active).

As for `Oc1cccc(-c2nc(N3CCOCC3)c3oc4ncccc4c3n2)c1`, the Potency was 0.0762 µM (active).

For the molecule `NC(=O)c1ccc(I)c([N+](=O)[O-])c1`, the max response is 1.49% (inactive).

Take `CCCC(CCC)C(=O)O`: the max response was -7.38% (inactive) and -1.13% (inactive).

Turning to `C[C@]12CC[C@H](O)CC1=CC[C@@H]1[C@H]2CC[C@]2(C)C(c3cccnc3)=CC[C@H]12`, the outcome was inactive.

Regarding `CCc1cc(Nc2nccc(-c3c(-c4ccc(OC)c(C(=O)Nc5c(F)cccc5F)c4)nc4ccccn34)n2)c(OC)cc1N1CCC(N2CCN(S(C)(=O)=O)CC2)CC1`, the max response is -19.7% (inactive).

For `CCn1c(-c2nonc2N)nc2cnc(Oc3cccc(NC(=O)c4ccc(OCCN5CCOCC5)cc4)c3)cc21`, the Potency is 20.9 µM (active).

Take `CCOc1ccc(Cc2cc([C@@H]3O[C@H](CO)[C@@H](O)[C@H](O)[C@@H]3O)ccc2Cl)cc1`: the max response was -1.42% (inactive).

Turning to `Cc1n[nH]c(C)c1Cc1sc2c(c1C(=O)N1C[C@H](O)CO1)c(=O)n(C)c(=O)n2CC(C)C`, the max response is -7.94% (inactive).

As to `CCN(c1ccccc1)c1cc(NC)[n+](C)c(C)n1`, the max response was -1.6% (inactive).

For the molecule `Cc1cnc(NC(=O)C2=C(O)c3ccccc3S(=O)(=O)N2C)s1`, the outcome was inactive.

In the case of `CCC(C)N(C)C(=O)c1cc2ccccc2c(-c2ccccc2Cl)n1` (stereo not given), the max response was 0.969% (inactive).

Consider `Cc1cnc(Nc2ccc(OCCN3CCCC3)cc2)nc1Nc1cccc(S(=O)(=O)NC(C)(C)C)c1`, for which the Potency was 3.72 µM (active).

`COc1ccc(-c2oc3cc(OC)ccc3c2C(=O)c2ccc(C#N)cc2)cc1`: the call was inactive.

With `Cc1c(CN2CCN(C(=O)C(C)C)CC2)sc2c(N3CCOCC3)nc(-c3cnc(N)nc3)nc12`, the Potency is 0.118 µM (active).

With `CN(C)c1ccc(Nc2nc(N)n(C(=O)c3c(F)cccc3F)n2)cc1`, the max response was 4.97% (inactive).

For `COc1ccc(CCN2CCN(CCCc3ccccc3)CC2)cc1OC`, the molecule was classed as inactive.

Take `CC[C@H](Nc1ncnc2nc[nH]c12)c1nc2cccc(F)c2c(=O)n1-c1ccccc1`: the max response was -4.35% (inactive).
